From PubChem BioAssay
Only some compounds are listed: those with a hit (about 21% of all), similar ones and a draw of the others.
Pf growth 48h: inhibits P. falciparum growth in the first generation, 48 h; 5.9% of 310,000 active; Potency, µM (series often up to 28.7 µM), most hits filed as inhibitors; P. falciparum luciferase growth in erythrocytes, 48 h; AID 504832
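Luciferase-expressing P. falciparum in infected erythrocytes (2% hematocrit, 0.1% parasitemia final) in RPMI 1640/0.5% Albumax were exposed to compound for 48 hours at 37 C, 5% CO2; growth read as luminescence.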
Giardia FBPA inh: Giardia lamblia aldolase inhibition. purified Giardia FBPA. 0.71% of 290,000 active. A8B2U2. Potency, µM (series often up to 59.6 µM), most hits filed as inhibitors; note: nearly all actives have a fitted effect of over 55% in size
Target sequence (A8B2U2 whole entry, looked up): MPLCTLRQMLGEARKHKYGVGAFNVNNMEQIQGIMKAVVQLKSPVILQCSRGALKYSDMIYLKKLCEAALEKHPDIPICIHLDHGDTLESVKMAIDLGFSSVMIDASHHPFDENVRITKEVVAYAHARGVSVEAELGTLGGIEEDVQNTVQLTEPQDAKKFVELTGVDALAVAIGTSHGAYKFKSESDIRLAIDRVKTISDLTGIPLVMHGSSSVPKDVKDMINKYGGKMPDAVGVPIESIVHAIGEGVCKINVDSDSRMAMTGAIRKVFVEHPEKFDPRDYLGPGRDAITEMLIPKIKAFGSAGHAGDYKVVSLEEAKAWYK
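Giardia FBPA (40 nM reagent) was preincubated 10 min at RT with compound (up to 57.5 uM final), then substrate plus GAPDH/TPI/NAD/arsenate coupling system with diaphorase/resazurin was added; resorufin fluorescence (525/598 nm) was read after 20 min.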
Cycloheximide cs: counter-screen hit for Shiga toxin inhibitors, cycloheximide. cell reporter, cycloheximide protein synthesis inhibition counterscreen. max response, %. 12% of 300,000 active. AID 2314; in the data active = max response mostly above about 13%, no sharp cut-off; inactive = mostly below about 14%; note: read at 38.3 µM for the half of the compounds with a filed dose
NS1 function inh: blocks influenza NS1 protein function | Potency, µM (doses to about 46.1 µM) | 0.4% of 270,000 active | AID 2326; calls by dose curve; note: actives are rising curves; nearly all actives have a fitted effect of over 50% in size
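OD600 was taken as the measure of yeast growth restored by compound in an NS1-expressing S. cerevisiae strain. Cells had been washed out of glucose medium and diluted 1:100 into galactose -URA medium, pH 6.0.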
Pf growth 96h: P. falciparum growth inhibition at 96 hour, primary screen for plastid delayed-death inhibitors; P. falciparum luciferase reporter growth, 96 h; Potency, µM (titrated, usually from 28.7 µM), actives largely listed as inhibitors; 6.9% of 320,000 active; AID 504834
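Two-generation exposure (96 h) targets delayed-death phenotype. Reporter parasites carrying integrated firefly luciferase, in red cells at 2% hematocrit and 0.05% parasitemia final, kept at 37 C, 5% CO2; luminescence loss indicates inhibition.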
Shiga inhibitor: blocks Shiga toxin action in Vero cells; Vero cells, Shiga toxin protein synthesis inhibition reporter; inhibition, % at 38.7 µM; 9.2% of 290,000 active; AID 2315; in the data active = inhibition mostly above about 28%, no sharp cut-off; inactive = mostly below about 43%
Each line names hits and unclear results; the compound was inactive in the other large screens. Unless noted, calls come from the whole dose curve; as a rule, active = well fitted curve in the direction sought with a large enough effect; inconclusive = small, poorly fitted or top-dose-only effect, or another doubt; inactive = no such curve, though single readings can be large; an effect the other way counts as inactive or inconclusive.

O=C(/C=C/c1cccs1)N1CCc2ccccc21	Cycloheximide cs 27.1
COc1ccc(-c2nnc3n2N=C(c2ccc(OC)c(OC)c2)CS3)cc1	none (no result: Pf growth 48h, NS1 function inh, Pf growth 96h)
CCOc1cc(/C=N/NC(=O)CSc2nncn2C)ccc1OCc1cccc(C)c1	Pf growth 96h inconclusive
C#Cc1ccc([C@@H]2C=C(C(=O)N3CCOCC3)O[C@H](OCCCCO)C2)cc1	Pf growth 48h inconclusive, Pf growth 96h inconclusive
Cc1nn(Cc2ccccc2)c(C)c1NC(=O)CSc1n[nH]c(C)c1[N+](=O)[O-]	Pf growth 48h inconclusive
O=c1[nH]c2ccccc2nc1/C=C/c1ccccc1	Cycloheximide cs 44.9, Shiga inhibitor 58.9
COc1ccccc1Nc1nc(NCc2ccco2)c2ccccc2n1	Pf growth 48h inconclusive, Cycloheximide cs 24, Pf growth 96h inconclusive
Cc1ccccc1C(=O)NC1CCN(C(=O)Nc2ccc(F)cc2)CC1	Pf growth 96h inconclusive
COc1ccc(C(=O)C(C)N(C(=O)c2ccc(Cl)cc2Cl)N2C(=O)C3C4C=CC(C4)C3C2=O)cc1 (centres undefined)	Pf growth 48h 7.4µM, Pf growth 96h inconclusive
Cc1cc(C)cc(C(=O)N2CCN(c3ccccn3)CC2)c1	Pf growth 96h 11.7µM
CSc1ccc(/C=C/C(=O)OCC(=O)N2CCc3ccccc32)cc1	Pf growth 48h inconclusive (no result: Giardia FBPA inh, Cycloheximide cs, NS1 function inh, Shiga inhibitor)
CCCOc1ccc(-c2nc(OCC)c3ccccc3n2)cc1	Shiga inhibitor 32.0 (no result: Pf growth 48h)
OC(CNc1nc2ccccc2s1)c1ccccc1 (centres undefined)	Pf growth 48h 13µM
CCOC(=O)Nc1ccc(NCc2ccc(F)cc2)nc1N	Pf growth 48h 13.1µM, NS1 function inh inconclusive, Pf growth 96h 6.75µM (no result: Cycloheximide cs, Shiga inhibitor)
O=C(Nc1ccccc1)OCc1ccccn1	Cycloheximide cs 26, Shiga inhibitor 57
Cc1ccc(S(=O)(=O)CCC(=O)OCC(=O)c2c(C)[nH]c3ccccc23)cc1	none
O=C(c1ccccc1Sc1cccc2ccccc12)N1CCOCC1	Pf growth 48h 10µM, Pf growth 96h inconclusive
COc1cccc(CN(C)C(=O)CN2C(=O)NC(c3ccccc3)(c3ccccc3)C2=O)c1OC	Pf growth 48h inconclusive, Pf growth 96h 12µM (no result: Giardia FBPA inh, Cycloheximide cs, NS1 function inh, Shiga inhibitor)
COc1ccc(CNC(=O)C2CCCN2S(=O)(=O)c2ccccc2)cc1 (centres undefined)	none (no result: Pf growth 48h)
CCOC(=O)c1c(NC(=O)CSc2ncnc3ccccc23)sc(C(C)=O)c1C	none
CC(C)C[C@@H](CC(=O)N[C@@H](CCCN)CC(=O)N[C@@H]1CCNC[C@H]1C(=O)N[C@H](CC(=O)N[C@@H](CCC(=O)O)CC(=O)O)CC(C)C)NC(=O)[C@@H]1CNCC[C@H]1N	none (no result: Pf growth 48h, Cycloheximide cs, NS1 function inh, Pf growth 96h, Shiga inhibitor)
S=C(NCc1cccs1)Nc1ccccc1Cl	Cycloheximide cs 24, NS1 function inh inconclusive, Shiga inhibitor 44
Nc1nc(CSc2ccccn2)nc(Nc2ccccc2)n1	Cycloheximide cs 33, Shiga inhibitor 70 (no result: Pf growth 96h)
COc1ccccc1C(=O)NCCC(=O)N1CCN(c2ccccc2O)CC1	Pf growth 48h 11.7µM, Pf growth 96h inconclusive (no result: Giardia FBPA inh, Cycloheximide cs, NS1 function inh, Shiga inhibitor)
Cc1nc2scc(-c3ccc(Cl)cc3)c2c(=O)n1N	Pf growth 48h inconclusive
c1ccc(C(c2ccccc2)N2CCN(C(c3ccccn3)c3nnnn3C3CCCC3)CC2)cc1 (centres undefined)	Pf growth 96h 4.65µM
Cc1ccc(NC(=O)CSc2ccccc2NC(=O)c2cccc(Cl)c2)cc1Cl	none
Cc1ccc(/C=C(\C#N)C(=O)NCC2CCCO2)o1 (centres undefined)	none
CCCCOc1ccc(C(=O)NNC(=S)NC(=O)CC)cc1	Pf growth 48h 6.6µM, Giardia FBPA inh inconclusive, Pf growth 96h inconclusive
CCOc1ccc(N2C(=O)c3ccccc3C2O)cc1 (centres undefined)	Pf growth 96h inconclusive, Shiga inhibitor 64 (no result: Pf growth 48h)
CCCc1ccc2oc(C(=O)N(C)CCn3ccnc3C)c(C)c2c1	Cycloheximide cs 13, Shiga inhibitor 20
O=C(C1CCN(c2ccc(N3CCOCC3)nn2)CC1)N1CCN(c2ccc(F)cc2)CC1	Pf growth 96h inconclusive, Shiga inhibitor 71
Cc1ccc(C(=O)Nc2ccc(S(=O)(=O)Nc3cnc4ccccc4n3)cc2)cc1	Cycloheximide cs 20
CC(C)N1CCc2c(sc(NC(=O)CN3C(=O)c4ccccc4C3=O)c2C(N)=O)C1	none
O=C(NN=C1CCCCCC1)c1cc2ccccc2cc1O	Pf growth 48h inconclusive
CCOc1ccccc1C(=O)Nc1nnc(SCC(=O)N2CCOCC2)s1	Pf growth 48h inconclusive (no result: NS1 function inh)
C=CCn1c(SCC(=O)N2CCOCC2)nnc1C(C)NC(=O)c1ccccc1 (centres undefined)	Pf growth 96h inconclusive (no result: Giardia FBPA inh)
Cc1ccc(CNc2ccc(N3CCOCC3)c(Cl)c2)cc1	Cycloheximide cs 22, Pf growth 96h 10µM, Shiga inhibitor 30
O=C(NC(=S)NCCN1CCOCC1)c1ccc(Cl)cc1Cl	Pf growth 96h inconclusive
c1ccc(CCNc2ncnc3scc(C4COc5ccccc5O4)c23)cc1 (centres undefined)	Pf growth 96h 15µM (no result: Pf growth 48h)
CCOc1ccc(NC(=O)CSc2nc3ccccc3nc2N2CC(C)OC(C)C2)cc1 (centres undefined)	Pf growth 48h inconclusive, Pf growth 96h 9.3µM
CCOc1ccc(NC(=O)CCNC(=O)C2CCN(S(=O)(=O)c3ccccc3)CC2)cc1	Pf growth 96h inconclusive (no result: Giardia FBPA inh)
Cc1nonc1C1CCCN1C(=O)c1cc(COc2ccc(F)cc2F)on1 (centres undefined)	Cycloheximide cs 41.1, Pf growth 96h inconclusive, Shiga inhibitor 102.6
Cc1ccc(CN(C(=O)c2ccco2)C(C(=O)NC2CCCC2)c2ccc(N3CCOCC3)cc2)cc1 (centres undefined)	Pf growth 48h 10.4µM
COCc1c(C(=O)N(C)Cc2ccccc2N2CCCC2)oc2ccccc12	Pf growth 48h inconclusive, Pf growth 96h 9.3µM (no result: Giardia FBPA inh, Cycloheximide cs, NS1 function inh, Shiga inhibitor)
COc1cc(C(=O)Nc2ccc(NC(=O)c3ccco3)nc2)cc(OC)c1OC	Pf growth 48h inconclusive (no result: Pf growth 96h)
O=C(Nc1nc(-c2ccc(S(=O)(=O)N3CCCC3)cc2)cs1)C1COc2ccccc2O1 (centres undefined)	Pf growth 48h 9.3µM, NS1 function inh 7.9µM
Cn1ccnc1SCCNC(=O)CCc1nnc(CCc2ccccc2)o1	Pf growth 96h 10.4µM
COc1ccccc1C(=O)NNC(=O)c1ccc(NC(=O)C(C)C)cc1	none
COc1ccc(C/C(C)=N/NC(=O)c2cccnc2)cc1	Cycloheximide cs 27
Cc1cccc(OCCn2c(CCCO)nc3ccccc32)c1	Pf growth 48h 15µM, Pf growth 96h inconclusive
Cc1ccc(-n2c(O)cnc2Nc2nc(C)cc(C)n2)cc1	Pf growth 96h 0.29µM
Cc1ccc(S(=O)(=O)CCC(=O)Nc2nc(-c3cccnc3)cs2)cc1	none
COc1cccc(NC(=S)N(CCCN2CCC(C)CC2)Cc2cccs2)c1	none
NC(=O)c1nsc(C(=O)N(c2ccccc2)C(C(=O)NCc2ccc(F)cc2)c2ccc(O)cc2)c1N (centres undefined)	Pf growth 48h inconclusive
